Inconclusive results are not listed. Active and inactive are the calls of the source. Calls come from the whole dose curve; as a rule, active = well fitted cell-killing curve with a large enough effect; inconclusive = small, poorly fitted or top-dose-only effect, or effect the other way; inactive = flat fitted curve, though single readings scatter.
Potency is the fitted concentration of half-maximal effect.

In one assay the test system is PA-1. The experiment in a line: Primary qHTS to identify gynecologic anti-cancer compounds using libraries of approved drugs and bioactive compounds (AID 1345084). Note: nearly all actives have a fitted effect of over 55% in size. The note with it: Gynecologic cancer cell panel viability, ATPlite luminescence, 48 h; series mostly up to 57.5 µM. A digest of the protocol:
(§1)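 Luminescence from the ATPlite ATP-monitoring reagent indicates viable cell number; lower signal means cytotoxicity. Cells received compound 16 h after seeding and were exposed for 48 h across five concentrations.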
For orientation: Quantitative high-throughput screening tests each substance at several concentrations.
Take `Nc1ccc(C(=O)Nc2cccc(-c3nc(N4CCOCC4)c4oc5ncccc5c4n3)c2)cn1`: the Potency was 3.16 µM (active). Take `C=CC(=O)Nc1ccc2ncnc(Nc3ccc(OCc4cccc(F)c4)c(Cl)c3)c2c1`: the Potency result is “inactive”.

For the compound `COc1ccc(S(=O)(=O)Nc2cccnc2Nc2ccc(O)cc2)cc1`, the Potency was 1 µM (active). `FC(F)c1nc2ccccc2n1-c1nc(N2CCOCC2)nc(N2CCOCC2)n1`: the Potency is 2 µM (active).

In the case of `Cc1cnc(Nc2ccc(CN3CCOCC3)cc2)nc1Nc1cccc(S(=O)(=O)NC(C)(C)C)c1`, the Potency was 1.58 µM (active). The same measure, in the same setting: with `CCCCOc1ccc(C(=O)Nc2ccc(F)cc2F)cc1` the entry was “inactive”. Still for that read-out and setting: with `Cc1ccc(-n2[nH]c(C)c(N=Nc3cccc(-c4cccc(C(=O)O)c4)c3O)c2=O)cc1C` the figure was 1.58 µM (active); with `C[C@@H](Cc1cc2c(c(C(N)=O)c1)N(CCCO)CC2)NCCOc1ccccc1OCC(F)(F)F`, 31.6 µM (active).

In a further assay the test system is SKOV3. The description is as above. The note with it: Gynecologic cancer cell panel viability, ATPlite luminescence, 48 h; series mostly up to 57.5 µM. A digest of the protocol:
as §1
With `Nc1ccc(C(=O)Nc2cccc(-c3nc(N4CCOCC4)c4oc5ncccc5c4n3)c2)cn1`, the Potency was 15.8 µM (active). In the case of `CC(C)c1cc(C(C)C)c(CC(=O)NS(=O)(=O)Oc2c(C(C)C)cccc2C(C)C)c(C(C)C)c1`, the Potency result was “inactive”.

For the compound `C=CC(=O)Nc1ccc2ncnc(Nc3ccc(OCc4cccc(F)c4)c(Cl)c3)c2c1`, the Potency result is “inactive”. As to `COc1ccc(S(=O)(=O)Nc2cccnc2Nc2ccc(O)cc2)cc1`, the Potency was 6.31 µM (active). As for `FC(F)c1nc2ccccc2n1-c1nc(N2CCOCC2)nc(N2CCOCC2)n1`, the Potency was 2.82 µM (active).

Take `Cc1cnc(Nc2ccc(CN3CCOCC3)cc2)nc1Nc1cccc(S(=O)(=O)NC(C)(C)C)c1`: the Potency was 7.08 µM (active). Same read-out and setting: with `Cc1ccc(-n2[nH]c(C)c(N=Nc3cccc(-c4cccc(C(=O)O)c4)c3O)c2=O)cc1C` the entry was “inactive”; with `C[C@H]1[C@@H](OC(=O)CCC(=O)O)O[C@@H]2O[C@@]3(C)CC[C@@H]4[C@H](C)CC[C@@H]1[C@@]24OO3`, “inactive”.

For the next assay, the system named is Tov-21-G. Described as above. The note with it: Gynecologic cancer cell panel viability, ATPlite luminescence, 48 h; series mostly up to 57.5 µM. A digest of the protocol: as §1
(ATP-based viability assays read luminescence as a measure of living cells.)
With `Oc1ccc([C@@H]2Oc3ccc(O)cc3[C@@H]3CCC[C@@H]32)cc1`, the Potency entry was “inactive”. Still for that read-out and setting: with `CC(C)c1cc(C(C)C)c(CC(=O)NS(=O)(=O)Oc2c(C(C)C)cccc2C(C)C)c(C(C)C)c1` the entry was “inactive”; with `C=CC(=O)Nc1ccc2ncnc(Nc3ccc(OCc4cccc(F)c4)c(Cl)c3)c2c1`, 10 µM (active); with `Cc1cnc(Nc2ccc(CN3CCOCC3)cc2)nc1Nc1cccc(S(=O)(=O)NC(C)(C)C)c1`, 2.24 µM (active). As to `CCCCOc1ccc(C(=O)Nc2ccc(F)cc2F)cc1`, the Potency entry was “inactive”.

For `N#Cc1c(C2CCNCC2)cc(-c2c(O)cccc2OCC2CC2)nc1N`, the Potency was 14.1 µM (active).

As for `CC(C)C[C@H](NC(=O)[C@@H](NC(=O)c1cccc(-c2ccccc2)n1)[C@@H](C)O)B(O)O`, the Potency was 0.112 µM (active).

The record behind these values is PubChem BioAssay (NCATS).
